{"source": "PubChem BioAssay AID1159580", "about": "(chemical genetic matrix, 2015)", "experiment": "chemical genetic growth profiling, strain panel (AID 1159580);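 also: tested at 20 µM; growth read once vehicle control cultures reached saturation at 30 °C; 1 = growth at the plate median or of vehicle wells; lower values mean less growth of the strain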", "details": "growth OD", "note": "In all, about 5,500 compounds went through this assay and about 2,000 (36%) were called active. Inconclusive results (about 18%) are left out. Rule as the data show it: active = normalized growth mostly below about 0.91 (no sharp cut-off); inconclusive = no clear call, values can overlap the other calls; inactive = mostly above about 0.92. The list shows a part of the results."}
{"molecule": "O=c1cc(-c2ccccc2)oc2c(O)c(O)ccc12", "values": [{"measurement": "normalized growth", "setting": "S. cerevisiae deletion strains, locus YJR066W, strain TOR1, hits give low values", "result": "0.985 (inactive)"}, {"measurement": "normalized growth", "setting": "S. cerevisiae deletion strains, locus YJR075W, strain HOC1, hits give low values", "result": "1.01 (inactive)"}, {"measurement": "normalized growth", "setting": "S. cerevisiae deletion strains, locus YKL009W, strain mrt4, hits give low values", "result": "0.96 (inactive)"}, {"measurement": "normalized growth", "setting": "S. cerevisiae deletion strains, locus YKL068W, hits give low values", "result": "0.976 (inactive)"}, {"measurement": "normalized growth", "setting": "S. cerevisiae deletion strains, locus YKL085W, strain MDH1 (second series), hits give low values", "result": "0.986 (inactive)"}, {"measurement": "normalized growth", "setting": "S. cerevisiae deletion strains, locus YKL085W, strain MDH1, hits give low values", "result": "0.986 (inactive)"}, {"measurement": "normalized growth", "setting": "S. cerevisiae deletion strains, locus YKL160W, strain elf1, hits give low values", "result": "0.986 (inactive)"}, {"measurement": "normalized growth", "setting": "S. cerevisiae deletion strains, locus YKR001C, strain vps1, hits give low values", "result": "0.89 (active)"}, {"measurement": "normalized growth", "setting": "S. cerevisiae deletion strains, locus YKR026C, strain gcn3, hits give low values", "result": "0.993 (inactive)"}, {"measurement": "normalized growth", "setting": "S. cerevisiae deletion strains, locus YKR091W, strain srl3, hits give low values", "result": "0.995 (inactive)"}, {"measurement": "normalized growth", "setting": "S. cerevisiae deletion strains, locus YLL001W, strain dnm1, hits give low values", "result": "0.984 (inactive)"}, {"measurement": "normalized growth", "setting": "S. cerevisiae deletion strains, locus YLL026W, hits give low values", "result": "1 (inactive)"}, {"measurement": "normalized growth", "setting": "S. cerevisiae deletion strains, locus YLL041C, strain sdh2, hits give low values", "result": "0.987 (inactive)"}, {"measurement": "normalized growth", "setting": "S. cerevisiae deletion strains, locus YLR027C, strain aat2, hits give low values", "result": "0.999 (inactive)"}, {"measurement": "normalized growth", "setting": "S. cerevisiae deletion strains, locus YLR039C, strain RIC1, hits give low values", "result": "0.499 (active)"}, {"measurement": "normalized growth", "setting": "S. cerevisiae deletion strains, locus YLR058C, strain SHM2, hits give low values", "result": "0.938 (inactive)"}, {"measurement": "normalized growth", "setting": "S. cerevisiae deletion strains, locus YLR102C, strain apc9, hits give low values", "result": "0.99 (inactive)"}, {"measurement": "normalized growth", "setting": "S. cerevisiae deletion strains, locus YLR113W, strain HOG1, hits give low values", "result": "1.01 (inactive)"}, {"measurement": "normalized growth", "setting": "S. cerevisiae deletion strains, locus YLR221C, strain rsa3, hits give low values", "result": "0.994 (inactive)"}, {"measurement": "normalized growth", "setting": "S. cerevisiae deletion strains, locus YLR258W, strain gsy2, hits give low values", "result": "0.987 (inactive)"}, {"measurement": "normalized growth", "setting": "S. cerevisiae deletion strains, locus YLR262C, strain YPT6 (second series), hits give low values", "result": "0.661 (active)"}, {"measurement": "normalized growth", "setting": "S. cerevisiae deletion strains, locus YLR262C, strain YPT6, hits give low values", "result": "0.593 (active)"}, {"measurement": "normalized growth", "setting": "S. cerevisiae deletion strains, locus YLR268W, strain sec22, hits give low values", "result": "0.768 (active)"}, {"measurement": "normalized growth", "setting": "S. cerevisiae deletion strains, locus YLR320W, strain mms22, hits give low values", "result": "1.01 (inactive)"}, {"measurement": "normalized growth", "setting": "S. cerevisiae deletion strains, locus YLR330W, strain CHS5, hits give low values", "result": "0.985 (inactive)"}, {"measurement": "normalized growth", "setting": "S. cerevisiae deletion strains, locus YLR342W, strain FKS1 (second series), hits give low values", "result": "0.764 (active)"}, {"measurement": "normalized growth", "setting": "S. cerevisiae deletion strains, locus YLR342W, strain FKS1, hits give low values", "result": "0.987 (inactive)"}, {"measurement": "normalized growth", "setting": "S. cerevisiae deletion strains, locus YLR357W, strain rsc2, hits give low values", "result": "0.914 (inactive)"}, {"measurement": "normalized growth", "setting": "S. cerevisiae deletion strains, locus YLR370C, strain arc18, hits give low values", "result": "0.99 (inactive)"}, {"measurement": "normalized growth", "setting": "S. cerevisiae deletion strains, locus YLR371W, strain rom2, hits give low values", "result": "0.848 (active)"}, {"measurement": "normalized growth", "setting": "S. cerevisiae deletion strains, locus YLR384C, strain iki3, hits give low values", "result": "0.989 (inactive)"}, {"measurement": "normalized growth", "setting": "S. cerevisiae deletion strains, locus YLR418C, strain cdc73, hits give low values", "result": "0.789 (active)"}, {"measurement": "normalized growth", "setting": "S. cerevisiae deletion strains, locus YML016C, strain PPZ1, hits give low values", "result": "0.952 (inactive)"}, {"measurement": "normalized growth", "setting": "S. cerevisiae deletion strains, locus YML032C, strain rad52, hits give low values", "result": "1.01 (inactive)"}, {"measurement": "normalized growth", "setting": "S. cerevisiae deletion strains, locus YML120C, strain ndi1, hits give low values", "result": "0.973 (inactive)"}, {"measurement": "normalized growth", "setting": "S. cerevisiae deletion strains, locus YML124C, strain tub3, hits give low values", "result": "0.999 (inactive)"}, {"measurement": "normalized growth", "setting": "S. cerevisiae deletion strains, locus YMR058W, strain fet3, hits give low values", "result": "0.966 (inactive)"}, {"measurement": "normalized growth", "setting": "S. cerevisiae deletion strains, locus YMR078C, strain ctf18, hits give low values", "result": "0.961 (inactive)"}, {"measurement": "normalized growth", "setting": "S. cerevisiae deletion strains, locus YMR125W, strain sto1, hits give low values", "result": "0.984 (inactive)"}, {"measurement": "normalized growth", "setting": "S. cerevisiae deletion strains, locus YMR129W, hits give low values", "result": "0.989 (inactive)"}, {"measurement": "normalized growth", "setting": "S. cerevisiae deletion strains, locus YMR205C, strain PFK2, hits give low values", "result": "1 (inactive)"}, {"measurement": "normalized growth", "setting": "S. cerevisiae deletion strains, locus YMR223W, strain ubp8, hits give low values", "result": "0.953 (inactive)"}, {"measurement": "normalized growth", "setting": "S. cerevisiae deletion strains, locus YMR231W, strain pep5, hits give low values", "result": "0.968 (inactive)"}, {"measurement": "normalized growth", "setting": "S. cerevisiae deletion strains, locus YMR307W, strain GAS1, hits give low values", "result": "0.709 (inactive)"}, {"measurement": "normalized growth", "setting": "S. cerevisiae deletion strains, locus YNL067W, strain RPL9B, hits give low values", "result": "0.955 (inactive)"}, {"measurement": "normalized growth", "setting": "S. cerevisiae deletion strains, locus YNL071W, strain lat1, hits give low values", "result": "0.985 (inactive)"}, {"measurement": "normalized growth", "setting": "S. cerevisiae deletion strains, locus YNL153C, strain GIM3, hits give low values", "result": "0.988 (inactive)"}, {"measurement": "normalized growth", "setting": "S. cerevisiae deletion strains, locus YNL183C, strain NPR1, hits give low values", "result": "1.01 (inactive)"}, {"measurement": "normalized growth", "setting": "S. cerevisiae deletion strains, locus YNL209W, strain ssb2, hits give low values", "result": "0.979 (inactive)"}, {"measurement": "normalized growth", "setting": "S. cerevisiae deletion strains, locus YNL233W, strain BNI4, hits give low values", "result": "0.922 (inactive)"}, {"measurement": "normalized growth", "setting": "S. cerevisiae deletion strains, locus YNL248C, strain rpa49, hits give low values", "result": "0.982 (inactive)"}, {"measurement": "normalized growth", "setting": "S. cerevisiae deletion strains, locus YNL250W, strain rad50, hits give low values", "result": "0.966 (inactive)"}, {"measurement": "normalized growth", "setting": "S. cerevisiae deletion strains, locus YNL271C, strain bni1, hits give low values", "result": "0.972 (inactive)"}, {"measurement": "normalized growth", "setting": "S. cerevisiae deletion strains, locus YNL298W, strain CLA4, hits give low values", "result": "0.972 (inactive)"}, {"measurement": "normalized growth", "setting": "S. cerevisiae deletion strains, locus YNL307C, strain MCK1, hits give low values", "result": "0.982 (inactive)"}, {"measurement": "normalized growth", "setting": "S. cerevisiae deletion strains, locus YNL322C, strain KRE1 (second series), hits give low values", "result": "0.993 (inactive)"}, {"measurement": "normalized growth", "setting": "S. cerevisiae deletion strains, locus YNR049C, strain mso1, hits give low values", "result": "0.993 (inactive)"}, {"measurement": "normalized growth", "setting": "S. cerevisiae deletion strains, locus YNR052C, strain pop2, hits give low values", "result": "0.916 (inactive)"}, {"measurement": "normalized growth", "setting": "S. cerevisiae deletion strains, locus YOL006C, strain TOP1, hits give low values", "result": "0.545 (inactive)"}, {"measurement": "normalized growth", "setting": "S. cerevisiae deletion strains, locus YOL012C, strain htz1", "result": "0.521 (inactive)"}, {"measurement": "normalized growth", "setting": "S. cerevisiae deletion strains, locus YOL147C, strain pex11, hits give low values", "result": "0.977 (inactive)"}, {"measurement": "normalized growth", "setting": "S. cerevisiae deletion strains, locus YOR001W, strain rrp6, hits give low values", "result": "0.972 (inactive)"}, {"measurement": "normalized growth", "setting": "S. cerevisiae deletion strains, locus YOR061W, strain CKA2, hits give low values", "result": "0.921 (inactive)"}, {"measurement": "normalized growth", "setting": "S. cerevisiae deletion strains, locus YOR069W, strain VPS5, hits give low values", "result": "0.971 (inactive)"}, {"measurement": "normalized growth", "setting": "S. cerevisiae deletion strains, locus YOR070C, strain gyp1, hits give low values", "result": "0.982 (inactive)"}, {"measurement": "normalized growth", "setting": "S. cerevisiae deletion strains, locus YOR080W, strain dia2, hits give low values", "result": "0.996 (inactive)"}, {"measurement": "normalized growth", "setting": "S. cerevisiae deletion strains, locus YOR083W, strain WHI5, hits give low values", "result": "0.968 (inactive)"}, {"measurement": "normalized growth", "setting": "S. cerevisiae deletion strains, locus YOR106W, strain vam3, hits give low values", "result": "0.853 (active)"}, {"measurement": "normalized growth", "setting": "S. cerevisiae deletion strains, locus YOR136W, strain idh2, hits give low values", "result": "0.962 (inactive)"}, {"measurement": "normalized growth", "setting": "S. cerevisiae deletion strains, locus YOR144C, strain elg1, hits give low values", "result": "0.986 (inactive)"}, {"measurement": "normalized growth", "setting": "S. cerevisiae deletion strains, locus YOR184W, strain ser1, hits give low values", "result": "0.927 (inactive)"}, {"measurement": "normalized growth", "setting": "S. cerevisiae deletion strains, locus YOR231W, strain MKK1, hits give low values", "result": "1.06 (inactive)"}, {"measurement": "normalized growth", "setting": "S. cerevisiae deletion strains, locus YOR265W, strain rbl2, hits give low values", "result": "0.983 (inactive)"}, {"measurement": "normalized growth", "setting": "S. cerevisiae deletion strains, locus YOR270C, strain vph1, hits give low values", "result": "0.936 (inactive)"}, {"measurement": "normalized growth", "setting": "S. cerevisiae deletion strains, locus YOR290C, strain snf2, hits give low values", "result": "0.987 (inactive)"}, {"measurement": "normalized growth", "setting": "S. cerevisiae deletion strains, locus YOR316C, strain cot1, hits give low values", "result": "0.987 (inactive)"}, {"measurement": "normalized growth", "setting": "S. cerevisiae deletion strains, locus YPL051W, strain arl3, hits give low values", "result": "0.983 (inactive)"}, {"measurement": "normalized growth", "setting": "S. cerevisiae deletion strains, locus YPL078C, strain atp4, hits give low values", "result": "0.989 (inactive)"}, {"measurement": "normalized growth", "setting": "S. cerevisiae deletion strains, locus YPL106C, strain sse1, hits give low values", "result": "0.88 (inactive)"}, {"measurement": "normalized growth", "setting": "S. cerevisiae deletion strains, locus YPL240C, strain hsp82, hits give low values", "result": "0.975 (inactive)"}, {"measurement": "normalized growth", "setting": "S. cerevisiae deletion strains, locus YPL241C, strain CIN2, hits give low values", "result": "0.987 (inactive)"}, {"measurement": "normalized growth", "setting": "S. cerevisiae deletion strains, locus YPL256C, strain CLN2, hits give low values", "result": "1.06 (inactive)"}, {"measurement": "normalized growth", "setting": "S. cerevisiae deletion strains, locus YPR119W, strain clb2, hits give low values", "result": "0.991 (inactive)"}, {"measurement": "normalized growth", "setting": "S. cerevisiae deletion strains, locus YPR141C, strain kar3, hits give low values", "result": "0.974 (inactive)"}, {"measurement": "normalized growth", "setting": "S. cerevisiae deletion strains, locus YPR163C, strain tif3, hits give low values", "result": "0.987 (inactive)"}, {"measurement": "normalized growth", "setting": "S. cerevisiae deletion strains, locus YPR167C, strain met16, hits give low values", "result": "0.993 (inactive)"}, {"measurement": "normalized growth", "setting": "S. cerevisiae deletion strains, strain wtn01, hits give low values", "result": "0.903 (inactive)"}, {"measurement": "normalized growth", "setting": "S. cerevisiae strains, strain wild type, hits give low values", "result": "0.834 (active)"}]}
